RORg inh: inhibitors of mouse ROR gamma transcriptional activity | AID 2551 | P51450 | Potency, µM (doses to about 53.6 µM), for the others: at the highest dose activity change, negative = inhibition, hits mostly inhibitors | Drosophila S2 Gal4-RORgamma UAS-luciferase reporter, 20 h | 5.4% of 310,000 active; also: nearly all actives have a fitted effect of over 60% in size
Target sequence (P51450 whole entry, looked up, the tested form may be a part): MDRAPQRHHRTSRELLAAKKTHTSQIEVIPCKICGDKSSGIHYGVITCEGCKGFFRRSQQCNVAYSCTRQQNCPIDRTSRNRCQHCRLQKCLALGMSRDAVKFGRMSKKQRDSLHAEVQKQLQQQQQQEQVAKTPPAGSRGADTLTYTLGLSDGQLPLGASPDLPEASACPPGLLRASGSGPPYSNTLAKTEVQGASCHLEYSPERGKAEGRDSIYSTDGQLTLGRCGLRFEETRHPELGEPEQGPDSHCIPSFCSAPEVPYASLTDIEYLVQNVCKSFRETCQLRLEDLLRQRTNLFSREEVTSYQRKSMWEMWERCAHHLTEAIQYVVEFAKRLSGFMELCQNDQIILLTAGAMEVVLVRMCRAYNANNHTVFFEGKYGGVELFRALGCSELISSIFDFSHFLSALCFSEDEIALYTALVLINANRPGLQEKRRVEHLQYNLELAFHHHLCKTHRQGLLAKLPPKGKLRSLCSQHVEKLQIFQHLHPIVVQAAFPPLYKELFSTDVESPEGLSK
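ROR gamma transcriptional activity was tracked as Gal4-UAS luciferase output in stably transfected Drosophila Schneider cells, with compound added 1 hr before 700 uM copper sulfate induction and a 20 hr ambient-temperature incubation.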
ALDH1A1 inh: inhibitors of human aldehyde dehydrogenase 1A1; P00352; Purified ALDH1A1, NADH fluorescence, propionaldehyde substrate; Potency, µM (series often up to 75.3 µM), inactives show at the highest dose activity, negative = inhibition, usual class: inhibitors; 7.3% of 220,000 active; active = well fitted inhibition curve with a large enough effect, not every such curve was filed as active; inconclusive = small, poorly fitted or top-dose-only effect, or another doubt; inactive = no such curve, though single readings can be large or run the other way;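 also: plate controls were no enzyme wells and a reference inhibitor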
PLK1 PBD inh: inhibitors of human PLK1 polo-box domain binding. 2.8% of 360,000 active. Potency, µM, for inactives: max response, negative = inhibition, usual class: inhibitors. P53350. Plk1 PBD binding of FITC phosphopeptide, fluorescence polarization; also: series mostly up to about 57 µM; nearly all actives have a fitted effect of over 65% in size
Sfp PPTase inh: blocks B. subtilis Sfp PPTase activity; Q9F4F7; Biochemical Sfp PPTase activity, qHTS; Potency, µM, inactives show largest response in the series, negative = inhibition, most hits filed as inhibitors; 3.5% of 310,000 active; AID 1490;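 also: the enzyme is Sfp with the accession as filed and its product quenches rhodamine fluorescence; 0% = enzyme reaction without inhibitor and -100% = no enzyme wells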
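Fluorescence-quenching assay: 15 nM Sfp-PPTase preincubated 15 min at room temperature with compound, then 5 uM rhodamine-CoA and 12.5 uM BHQ-2-labelled YbbR peptide added. Fluorescence (ex 525/em 598 nm) read at start and after 30 min; difference gives rate.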
Gal4-VP16 FLuc: Gal4-VP16 reporter inhibition counter-screen. AID 2546. Drosophila S2 Gal4-VP16 UAS-luciferase, luminescence, 20 h. 3.5% of 310,000 active. Potency, µM (titrated, usually from 53.6 µM), for inactives: at the top dose activity, negative = inhibition, usual class: inhibitors;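 also: Gal4-VP16 expression switched on by copper sulfate through the metallothionein promoter; nearly all actives have a fitted effect of over 50% in size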
An asterisk follows results filed as active; u = inconclusive; x = no result shown; ! = not active in a repeat; [ ] = remark or other dose. The list is not random: actives were taken first. Their share in the collection is about 12%. Unless noted, calls follow the shape of the dose curve; as a rule, active = well fitted curve in the direction sought with a large enough effect; inconclusive = small, poorly fitted or top-dose-only effect, or another doubt; inactive = no such curve, though single readings can be large; an effect the other way counts as inactive or inconclusive. Unless noted, % is scaled to controls: 0 for no effect and ±100 for the full control effect; potency is read from the fitted curve at half-maximal effect.

SMILES | RORg inh | ALDH1A1 inh | PLK1 PBD inh | Sfp PPTase inh | Gal4-VP16 FLuc
CCCCC#CC1C=CC(Oc2ccc(C(=O)OC)cc2)C(COC(=O)OCC)O1 (stereo unspecified) | 17%[10 µM] | u | x | 7% | -6%[10 µM]
CCC(CC)c1nnc(NC(=O)CN2C(=O)c3ccccc3C2=O)s1 | -6% | -4% | -18% | -10% | 2%
CCCNc1nc(C)nc2c1cnn2CCc1ccccc1 | 24% | 18µM* | 4% | 16% | 15%
CCN1C(=S)SC(=O)C1=C1C=C(C)N(CCOC)C(C)=C1 | -28% | 6.3µM* | x | 50µM* | -12%
O=C(c1ccccc1F)N(Cc1nc2ccccc2c(=O)[nH]1)C1CCCC1 | 2.8µM* | 7% | 2% | -2% | 7.9µM*
Cc1ccc2[nH]c(=O)c(CN(Cc3ccc4c(c3)OCO4)Cc3nnnn3Cc3ccco3)cc2c1 | 47% | 25µM* | -12% | -9% | -13%
CCC(C(=O)NC(N)=O)c1ccccc1 (stereo unspecified) | 14% | x | x | 6% | -2%
O=C(CCn1nnc2ccccc21)Nc1nnc(Cc2ccccc2)s1 | u | u | -29% | 50µM* | -12%
Nc1nc2ncccn2c1-c1ccc(C(F)(F)F)cc1 | x | x | -10% | x | x
COc1cc(NC(=O)C2(C)CCCN(C(C)C)C2)cc(OC)c1OC (stereo unspecified) | x | x | -2% | x | x
Cc1cccc(-n2nnnc2SCC(=O)NCCN2C(=O)CSC2=O)c1 | 9% | 20µM* | -9% | 12% | -5%
COc1ccc(C(=O)OCc2c(-c3ccccc3)ncc3ccccc23)cc1 | x | x | -18% | x | x
Cc1ccc(-c2cn3c(=O)cc(C)[nH]c3n2)cc1 | 7.9µM* | u | -9% | 1% | 7.9µM*
NC(C(=O)O)c1ccc(O)cc1 (stereo unspecified) | -9% | x | x | 4% | -13%
CCCNC(=O)C1(C)CCCN(Cc2ccc(C)cc2)C1 (stereo unspecified) | x | x | -12% | x | x
CCCc1c(C(=O)N/N=C/c2sccc2C)nnn1-c1nonc1N | u | x | -17% | 19% | 5.6µM*
COC(=O)c1cc(=O)n(Cc2cccs2)c(=NCc2cccs2)s1 | -3% | 0.32µM* | -3% | 14% | -11%
CC(C)Oc1ccccc1NC(=O)CSc1nc2ccccc2c(=O)n1C | u | x | -1% | -1% | -19%
Cc1cc(C)nc(Nc2n[nH]c(-c3ccccc3Br)n2)n1 | 14µM* | u | -8% | 10% | u
Cc1cc(-c2nc3cccnc3s2)ccc1NS(=O)(=O)c1ccc2c(c1)OCCO2 | 33% | u | -18% | 3% | 5%
CC(C)c1cccc2nc3c(c([Si](C)(C)C)c12)Cn1c-3cccc1=O | u | u | x | u | -2%
COc1ccc(-c2c(C(F)(F)F)nn(C)c2NC(=O)CSCC(=O)O)cc1 | -12% | x | -4% | 19% | 1%
CCN(CC)c1ccc(C(=S)NCc2ccccc2)cc1 | u | 10µM* | u | 10µM* | -4%
O=C(C1=C[C@@H](C2CC2)C[C@@H](OCCCCO)O1)N1CCOCC1 | -16% | 32µM* | 1% | 2% | 0%
Cc1cccc(NC(=S)NNC(=O)CCn2nc(C)c([N+](=O)[O-])c2C)c1 | 1.8µM* | u | u | -3% | 0%
SMILES | RORg inh | ALDH1A1 inh | PLK1 PBD inh | Sfp PPTase inh | Gal4-VP16 FLuc
COc1ccccc1/C=C/C=N/NC(=O)c1ccccn1 | u | -12% | -8% | -15% | u
CCn1ccnc1CN(C)Cc1cn(C)nc1-c1ccccc1F | u | -9% | -8% | 5% | -6%
COc1cc(O)c(C(CC(=O)N2CCN(c3ccccc3)CC2)c2ccc(N(C)C)cc2)c(OC)c1 (stereo unspecified) | -18% | x | -11% | 89µM*! | -1%
CCCNC(=S)Nc1cc2oc3ccccc3c2cc1OC | 4.5µM* | x | 0% | -7% | 7.1µM*
COc1ccccc1-c1ccc2ncnc(NCCNC(C)=O)c2c1 | 14% | u | x | 13% | -4%
O=C(COC(=O)CCC(=O)c1ccccc1)Nc1nnc(-c2ccccc2)o1 | x | x | -3% | x | x
O=C(NC1CC2CCCC(C1)N2S(=O)(=O)c1ccccc1)C1CCCCC1 (stereo unspecified) | 30% | 28µM* | -13% | 2% | 2%

Screening results (PubChem BioAssay)
